Screening data as filed in PubChem BioAssay.
A selection: hits, their analogues and other compounds. The true share with any hit is near 17%.
HepG2 tox = counter-screen for TGF-b inhibitors: cytotoxicity in HepG2 cells | HepG2 CAGA-GFP viability, ATP luminescence, 18 h | Potency, µM (doses to about 46.1 µM), for inactives: at the highest dose activity change, negative = cytotoxicity, most hits filed as cytotoxic | hit rate 0.76% among 410,000
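CellTiter-Glo luminescence gave cytotoxicity after 18 hours at 37 degrees C. The cells were HepG2 CAGA-GFP in 1% FBS DMEM, stimulated with 500 pg/mL TGF-beta after compound addition. %Activity was normalised to no-cell wells (complete cell-killing) and DMSO (no toxicity), and curves were fitted and classified.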
ATXN2 expr inh = reduces ATXN2 reporter expression in HEK-293 cells | HEK-293 ATXN2-luciferase reporter, luminescence, 24 h | Potency, µM (highest dose often 57 µM), for inactives: at the top dose activity change, negative = inhibition, usual class: inhibitors | hit rate 0.72% among 360,000 | AID 1745845; further: on the % scale 0 is the no-effect control and ±100 the full control effect; nearly all actives have a fitted effect of over 55% in size
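ATXN2-luciferase reporter cells (luciferase flanked by upstream and downstream ATXN2 gene portions) were treated 24 h at 37 °C with compounds at up to 57 uM. SteadyGlo luminescence gave expression; GF-AFC fluorescence gave viability.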
TGFb SMAD3 inh = TGF-b pathway inhibition. HepG2 CAGA-GFP TGF-b/SMAD3 reporter, GFP fluorescence, 18 h; TGF-beta stimulated, 500 pg/mL final. Potency, µM (series often up to 46.1 µM), inactives show top-dose activity, negative = inhibition, actives largely listed as inhibitors. hit rate 1.2% among 410,000. AID 588855; further: on the % scale 0 is the no-effect control and ±100 the full control effect; nearly all actives have a fitted effect of over 65% in size
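GFP signal (ex488/em500-530) from TGF-beta-stimulated HEPG2 CAGA-GFP cells, 500 pg/mL final, 18 h at 37 degrees C in DMEM plus 1% FBS, normalized to unstimulated and DMSO-stimulated controls.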
ATXN viability = reduces viability in counter-screen for ATXN expression inhibitors; S2 cells (HEK-293 line with an ATXN2-luciferase reporter) viability, CellTiter-Fluor protease fluorescence, 24 h; Potency, µM (series often up to 56.7 µM), actives largely listed as cytotoxic; hit rate 0.49% among 400,000; AID 651635; further: nearly all actives have a fitted effect of over 40% in size
DT40 TDP1 no CPT = qHTS for Inhibitors of human tyrosyl-DNA phosphodiesterase 1 (TDP1): qHTS in cells in absence of CPT | DT40 Tdp1-/- hTDP1 cells, no CPT, ATP luminescence, 48 h | Potency, µM (top dose mostly 46.2 µM), inactives show at the top dose activity change, negative = growth inhibition, most hits filed as inhibitors | hit rate 15% among 420,000 | AID 686978, 2013; further: on the % scale 0 is the no-effect control and ±100 the full control effect; nearly all actives have a fitted effect of over 55% in size
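Camptothecin absent (DMSO only). Human TDP1-complemented DT40 knockout cells, 400 cells/well, 37 °C for minimum 48 hr; ATP measured via CellTiter-Glo, 30 min dark incubation, luminescence.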
TDP1 cell CPT = DT40-hTDP1 cell growth loss with CPT; chicken DT40 Tdp1-/-;hTDP1 cells + 20 nM CPT, ATP luminescence, 48 h; Potency, µM (series often up to 46.2 µM), for inactives: at the highest dose activity change, negative = growth inhibition, hits mostly inhibitors; hit rate 12% among 420,000; AID 686979; further: on the % scale 0 is the no-effect control and ±100 the full control effect; nearly all actives have a fitted effect of over 55% in size
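Chicken DT40 Tdp1-/- cells stably complemented with human TDP1 were seeded at 400 cells/well in medium containing 20 nM camptothecin, exposed to pin-transferred compounds, and grown at 37 °C for at least 48 hr. Viability was read as ATP luminescence.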
An asterisk follows results filed as active; i = inactive; ? = inconclusive; / = not tested or not shown; [ ] = another dose, or the depositor's remark. The call rests on the fitted dose curve; in most records, active means well fitted curve in the direction sought with a large enough effect; inconclusive means small, poorly fitted or top-dose-only effect, or another doubt; inactive means no such curve, though single readings can be large; an effect the other way counts as inactive or inconclusive. Potency means the concentration at half of the fitted maximal effect.

SMILES	HepG2 tox	ATXN2 expr inh	TGFb SMAD3 inh	ATXN viability	DT40 TDP1 no CPT	TDP1 cell CPT
CCC1=C(c2ccc(OC)cc2)CCC(C(=O)O)C1C (centres undefined)	11%	0%	0%	i	-18%	-10%
C/C(=N\Nc1nc2ccccc2[nH]1)c1ccc2c(c1)OCCO2	0%	14%	-20%	i	?	?
CCC(=O)Nc1cccc(C(=O)/C=C/c2ccccc2)c1	-95%	?	?	?	5.2µM*	4.1µM*
CCCCCCC[C@@H](C/C=C/CCC(=O)N(C)C/C(=C/Cl)C/C(=C\C(=O)N1C[C@H](O)CC1=O)OC)OC	-104%	?	16µM*	?	9.2µM*	9.2µM*
CCc1ccc(-c2nn(CC(=O)NCc3ccccc3)c3c2cnc2ccc(F)cc23)cc1	0%	20%	?	i	-27%	-15%
COCCN(C(=O)COC(=O)c1c(NC(C)=O)sc(C)c1C)c1c(N)n(Cc2ccccc2)c(=O)[nH]c1=O	-24%	4%	0%	i	?	?
ON=Cc1ccnc2ccccc12	3%	/	-23%	i	?	-23%
Cc1cccc(COC[C@H](Cc2ccccc2)N2CCN(C(=O)c3ccc(Cl)c(Cl)c3)CCC2=O)c1	/	0%	/	?	?	?
Cc1noc(C)c1C(=O)OCC(=O)c1cc(C)n(Cc2ccccc2Cl)c1C	2%	30%	8%	i	15µM*	21µM*
COc1ccc(CCn2c(O)cc3nn(-c4nc5ccccc5s4)c(=O)c-3c2C)cc1	12%	32%	13%	i	16µM*	-26%
CC(C)C1C(=O)N(Cc2cn(Cc3ccco3)nn2)CCS(=O)(=O)N1Cc1ccc(-c2ccncc2)cc1 (centres undefined)	-15%	9%	4%	i	-15%	-12%
CC(C)CCN1C(Nc2ccccc2)=NC[C@@H]1Cc1ccccc1	12%	-5%	-26%	?	16µM*	?
Cc1ccc(S(=O)(=O)N2CCC(=O)N(CCOC(=O)Nc3ccc(F)cc3)CC2)cc1	-29%	-1%	?	i	?	?
CCOC(=O)Nc1nc(-c2ccccc2)c(C(=O)c2ccccc2)s1	8%	1%	?	i	0.65µM*	0.58µM*
CC(C)CC1C(=O)N(Cc2cn(CCC3OCCO3)nn2)CCS(=O)(=O)N1Cc1ccc(-c2cccc(CO)c2)cc1 (centres undefined)	-24%	-6%	0%	i	23µM*	?
COc1ccc(OC(=O)N(CC(=O)O)Cc2ccc(OCCc3nc(-c4ccccc4)oc3C)cc2)cc1	/	0%	/	i	/	/
Cc1ccc(N2CCN(C(=O)c3cccs3)CC2)cc1C	-8%	17%	14%	i	-26%	-1%
O=S(=O)(Nc1ccc(F)c(C(F)(F)F)c1)c1ccc(N2CCCCS2(=O)=O)cc1	-25%	-27%	10µM*	i	12µM*	21µM*
CCc1nnc(SC(CC)C(=O)NCCOC)c2cc3occc3n12 (centres undefined)	-13%	/	?	/	?	?
Cc1ccc(-c2ccnc(-n3ncc(C(=O)NCCN4CCOCC4)c3C3CC3)n2)o1	/	/	/	i	-24%	21µM*
COc1cc(Cl)c(C)cc1NC(=O)Cn1ncc2c1-c1cc(C)ccc1OC2	-1%	4%	-20%	i	?	?
C#CCOCCOCCOCCNc1nc(N2CCN(C(=O)CCCCCCCCCCNC(=O)[C@H](CCC(=O)O)n3cc(CCCCCN)nn3)CC2)nc(N2CCN(C(=O)CCCCCCCCCCNC(=O)[C@@H]([C@H](C)O)n3cc(C)nn3)CC2)n1	-25%	-5%	-5%	i	-5%	-2%
CCCCN(C(=O)c1cccc(S(=O)(=O)N(C)c2ccc(C)cc2)c1)c1c(N)n(CCCC)c(=O)[nH]c1=O	-2%	-1%	0%	i	-26%	?
CC(=O)N1CCc2c(sc3c2c(=O)n(Cc2ccccc2)c(=O)n3Cc2ccccc2F)C1	-42%	-1%	-17%	i	21µM*	21µM*
CCOC(=O)c1cccc(-n2c(C)cc(C=O)c2C)c1	-8%	-4%	-5%	i	-30%	-3%
SMILES	HepG2 tox	ATXN2 expr inh	TGFb SMAD3 inh	ATXN viability	DT40 TDP1 no CPT	TDP1 cell CPT
O=C(CCc1nnc2n(Cc3ccccc3Cl)c(=O)c3ccccc3n12)Nc1ccc(F)c(F)c1	-8%	/	-4%	/	21µM*	23µM*
Cc1ccc(C(=O)N/C(=C\c2ccc(Cl)cc2)C(=O)NCCN2CCOCC2)cc1	-4%	4%	17%	i	1%	3%
COc1ccc(C=O)c2[nH]c3c(Cl)ncnc3c12	4%	-8%	9%	i	?	-20%
Cc1cc(C)c(OCC(=O)N(Cc2cccc(F)c2)Cc2ccco2)c(C)c1	11µM*	/	-49%	/	18µM*	15µM*
Cc1nnc(SCc2nc3ccccc3[nH]2)s1	-68%	15%	5%	i	-13%	3%
COc1cccc(OC)c1C(=O)Nc1cc(C)nn1-c1nc2ccccc2[nH]1	-18%	-31%	0%	?	9.2µM*	16µM*
COCCNC(=O)CCCn1c(SCC(=O)NCc2ccc(C)cc2)nc2c(sc3ccccc32)c1=O	1%	/	6%	/	-4%	-19%
CCn1c(Sc2ccc([N+](=O)[O-])cn2)nnc1-c1ccco1	-53%	-16%[11.3 µM]	?	i	2.1µM*	1.6µM*
CC(C)n1ncc2c(C(=O)O)cc(C3CC3)nc21	-10%	4%	2%	i	4%	?
Cc1cc(C)n2nc(SCC(=O)N3CCC(C(=O)O)CC3)nc2n1	-17%	1%	?	i	3%	?
CCCCCOc1ccc(NC(=O)C(=O)NCCCn2ccnc2)cc1	-20%	-33%	-9%	?	18µM*	?
CCCCCCSc1ccc(-c2nc3cnccn3c2NCCCC)cc1	-97%	0%	?	/	21µM*	?
COc1ccc(C(=O)Oc2ccc3oc(=O)sc3c2)cc1	-33%	-4%	-7%	i	?	13µM*
CCc1nnc(NC(=O)c2ncc(Cl)c(Cl)c2Cl)s1	-20%	15%	4%	i	-18%	-23%
CCOC(=O)[C@]12CCC=C1N(Cc1ccccc1)C(=O)[C@H](CC(=O)NCc1cccc(C(F)(F)F)c1)C2	/	?	/	?	23µM*	?
C(=NOCCc1ccccc1)c1ccccn1	-8%	47%	-5%	i	-25%	-10%
CCn1c(=O)c2sccc2n2c(CCCC(=O)Nc3ccc(Oc4ccccc4)cc3)nnc12	-13%	/	?	/	15µM*	?
